An excerpt weighted towards active compounds, which were near 1.4% of everything screened.
Rango-impB inh = qHTS Assay for Inhibitors of Rango (Ran-regulated importin-beta cargo) - Importin beta complex formation. Potency, µM (series often up to 92.2 µM), for the others: at the highest dose inhibition of complex formation. Rango CFP/YFP FRET sensor + importin beta, 45 min. hit rate 0.031% among 340,000;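 further: potency means the concentration at half of the fitted maximal effect; 0% = DMSO wells and 100% = buffer wells lacking importin beta; nearly all actives have a fitted effect of over 15% in size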
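Inhibition scored from the CFP 486 nm/YFP 530 nm FRET ratio 45 min after adding 0.125 microM importin beta to 50 nM Rango biosensor preincubated 5 min with compound (room temperature, PBS with DTT, Tween-20, BSA). No-importin wells as positive control.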
KCNH2 3.1 inh = qHTS for Inhibitors of KCHN2 3.1: Mutant qHTS; U2OS KCNH2 3.1, thallium flux FluxOr; stronger effect = lower value; activity change, % (tested at about 1.8 µM); hit rate 0.95% among 340,000; AID 720553, 2013;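 active means maximum activity change below -70%; inconclusive means maximum activity change from -70% to -50%; inactive means maximum activity change above -50%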;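 further: thallium influx rate constant from kinetic fluorescence after stimulation buffer; on the % scale 0 is the no-effect control and ±100 the full control effect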
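Thallium flux read-out: FluxOr dye with Red40 quencher in HBSS/HEPES, 45 min at RT. Rate constants from kinetic reads were normalized to positive and negative DMSO controls. Cells: U2OS virally expressing the 3.1 isoform.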
hERG WT inh = qHTS for Inhibitors of KCHN2 3.1: Wildtype qHTS; U2OS, BacMam KCNH2, thallium flux FluxOr; stronger effect = lower value; activity change, % at 1.84 µM; Voltage-gated inwardly rectifying potassium channel KCNH2 (Homo sapiens), Q12809; AID 720551, 2013; hit rate 0.37% among 340,000;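 active means maximum activity change below -70%; inconclusive means maximum activity change between -70% and -50%; inactive means maximum activity change above -50%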; further: on the % scale 0 is the no-effect control and ±100 the full control effect
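U2OS cells transduced with wild-type KCNH2 virus are loaded with FluxOr dye for 45 min, and thallium flux is measured in kinetic reads before and after stimulation buffer. Rate constants are normalized to DMSO controls.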
MmCpn inh = Inhibitors of TCP-1 ring complex (TRiC) of Methanococcus maripaludis (MmCpn): qHTS; purified Mm-Cpn ATPase, ADP Transcreener TR-FRET; Potency, µM (highest dose often 76.9 µM), inactives show top-dose activity, negative = inhibition, usual class: inhibitors; hit rate 0.031% among 330,000; AID 504842, 2011; active means well fitted inhibition curve with a large enough effect; inconclusive means small, poorly fitted or top-dose-only effect; further: potency means the concentration at half of the fitted maximal effect; on the % scale 0 is the no-effect control and ±100 the full control effect; nearly all actives have a fitted effect of over 80% in size
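Measured: ADP formation by purified Mm-CPN. Conditions: 25 nM protein, 10 uM ATP, Tris pH 7.4 with Mg2+, K+ and DTT, 37°C for 30 min. Detection: Transcreener HTRF after 30 min at room temperature.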
Rango dissoc inh = qHTS Assay for Inhibitors of RanGTP induced Rango (Ran-regulated importin-beta cargo) - Importin beta complex dissociation | Biochemical FRET Rango-importin beta, RanGTP-induced dissociation | hit rate 0.071% among 340,000 | AID 540253, 2011 | Potency, µM (highest dose often 46.1 µM), for inactives: at the top dose activity change, negative = inhibition | Snurportin-1 (Homo sapiens) + GTP-binding nuclear protein Ran (Homo sapiens) + Importin …; further: potency means the concentration at half of the fitted maximal effect; % of control where 0% means no effect; nearly all actives have a fitted effect of over 45% in size
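Two FRET readings bracket the reaction: one 5 min after compound meets Rango–importin beta, another 45 min after RanGTP-RCC1 (0.6 uM Ran, 0.2 uM RCC1, 2 mM GTP) is added. Only the second defines inhibition.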
CCT modulator = High-Throughput Screening for Modulators of Cytosolic Chaperonin Activity; purified chaperonin ATPase assay, HTRF ADP detection, 30 min; activity change, % (concentration not given with the values), hits read low; hit rate 0.3% among 360,000; in the data active means activity change below about -30%; further: on the % scale 0 is the no-effect control and ±100 the full control effect
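First, chaperonin was dispensed at 40 nM or 20 nM final depending on batch activity. Next, compounds were pinned at 76 uM and ATP added at 10 uM. After 30 min at 37 °C, ADP detection reagents ran 30 min at ambient temperature.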
Active calls of the source: *. Unless noted, the call rests on the fitted dose curve.

For O=C(O)CCCC(=O)Nc1ccc(Cl)cc1 the results were Rango-impB inh 1%, KCNH2 3.1 inh 26, hERG WT inh 1, MmCpn inh -3%, Rango dissoc inh 0% and CCT modulator -65*.
Screening CC1CCC2C(=O)N(c3ccccc3OC(=O)c3ccccc3F)C(=O)C2C1 (centres undefined) returned Rango-impB inh 1%, KCNH2 3.1 inh 4, hERG WT inh 0, MmCpn inh 1%, Rango dissoc inh -7% and CCT modulator 1.
Screening FC(F)(F)c1ccc2c(c1)[nH]c(=S)n2C1CC1 returned Rango-impB inh inconclusive, KCNH2 3.1 inh -201*, hERG WT inh -162*, MmCpn inh 1%, Rango dissoc inh 18% and CCT modulator -2.
Screening CCOc1ccc(NC(=O)NCCN2CCN(c3ccccc3F)CC2)cc1 returned Rango-impB inh 1%, KCNH2 3.1 inh -34, hERG WT inh 13, MmCpn inh 0%, Rango dissoc inh 8% and CCT modulator 0.
`COc1ccc(CC(=O)c2ccc(OC3OC(CO)C(O)C(O)C3O)cc2O)cc1` (centres undefined) gave Rango-impB inh -5%, KCNH2 3.1 inh 17, hERG WT inh -95*, MmCpn inh 0%, Rango dissoc inh 10% and CCT modulator 0.
`Cc1ccc(NS(=O)(=O)c2c(C(=O)N3CCCC3)c(C)n(C)c2C)cc1` gave Rango-impB inh 0%, KCNH2 3.1 inh 11, hERG WT inh 4, MmCpn inh 1%, Rango dissoc inh 4% and CCT modulator -1.
For COCCCNC(=S)Nc1ccc2c(c1)OCCO2 the results were Rango-impB inh -2%, KCNH2 3.1 inh 12, hERG WT inh -88*, MmCpn inh 2%, Rango dissoc inh 4% and CCT modulator -2.
`COc1ccc(C)cc1NC(=O)CN1CCN(c2ccccc2F)CC1` gave Rango-impB inh 3%, KCNH2 3.1 inh 0, hERG WT inh -3, MmCpn inh -2%, Rango dissoc inh -11% and CCT modulator 0.
CN(C)S(=O)(=O)c1cccc(-c2nn(-c3ccccc3)cc2/C=C(\C#N)c2nc3ccccc3[nH]2)c1 was read as Rango-impB inh inconclusive, KCNH2 3.1 inh -76*, hERG WT inh 6, MmCpn inh -5%, Rango dissoc inh inconclusive and CCT modulator -16.
`CCOC(=O)Cc1csc(NC(=O)CCCN2C(=O)c3ccccc3C2=O)n1` gave Rango-impB inh 1%, KCNH2 3.1 inh -7, hERG WT inh -2, MmCpn inh 0%, Rango dissoc inh -10% and CCT modulator -3.
For CCC(=O)Nc1ccnc(-c2cccnc2)n1 the results were Rango-impB inh 3%, KCNH2 3.1 inh -108*, hERG WT inh 5, MmCpn inh 1%, Rango dissoc inh 13% and CCT modulator 0.
`COc1ccc(OC)c(C2C(C(=O)c3cccs3)=C(O)C(=O)N2CCN2CCOCC2)c1` (centres undefined) gave Rango-impB inh -2%, KCNH2 3.1 inh -6, hERG WT inh 6, MmCpn inh 7%, Rango dissoc inh -27% and CCT modulator 0.
`Cc1ccccc1C(=O)N1CCN(c2ccc(NC(=O)c3ccc4c(c3)OCCO4)cc2)CC1` gave Rango-impB inh -1%, hERG WT inh -5, MmCpn inh -1%, Rango dissoc inh -2% and CCT modulator 0.
Screening CC(=O)Nc1cc(Br)ccc1O returned Rango-impB inh 1%, KCNH2 3.1 inh -1, hERG WT inh 7, MmCpn inh -1%, Rango dissoc inh -12% and CCT modulator 1.
Screening CCOC(=O)c1cn(CC(=O)Nc2ccc(CC)cc2)nn1 returned Rango-impB inh -2%, KCNH2 3.1 inh 2, hERG WT inh -208*, MmCpn inh -1%, Rango dissoc inh 1% and CCT modulator 2.
O=C(COC(=O)c1ccco1)Nc1cccc(S(=O)(=O)N2CCOCC2)c1 was read as KCNH2 3.1 inh 2, hERG WT inh -5 and CCT modulator -1.
Screening OCC1(CCc2ccccc2)CCN(Cc2ccc(OC(F)F)cc2)CC1 returned Rango-impB inh 1%, hERG WT inh -183*, MmCpn inh 0%, Rango dissoc inh -13% and CCT modulator -2.
Screening O=C(Nc1ccccc1)/C(=C/c1ccc(F)cc1)NC(=O)c1ccco1 returned Rango-impB inh -2%, KCNH2 3.1 inh -114*, hERG WT inh 2, MmCpn inh -1%, Rango dissoc inh -6% and CCT modulator -3.
Screening COc1ccc(CCNC(=O)c2ccc(=O)[nH]c2)cc1 returned Rango-impB inh 2%, KCNH2 3.1 inh -71*, hERG WT inh 0, MmCpn inh 2%, Rango dissoc inh 9% and CCT modulator -2.
Screening CCOc1ccc(/C=N/OCC(=O)Nc2cc(S(=O)(=O)N3CCOCC3)ccc2OC)cc1 returned Rango-impB inh 1%, KCNH2 3.1 inh 12, hERG WT inh -3, Rango dissoc inh 13% and CCT modulator -84*.
Screening COc1ccc(S(=O)(=O)N2CCOCC2)cc1NC(=O)c1cccc(Cl)c1 returned Rango-impB inh 4%, KCNH2 3.1 inh -3, hERG WT inh 1, MmCpn inh -2%, Rango dissoc inh -16% and CCT modulator 1.
`COc1ccc(CNC(=O)COc2ccc(Br)c(C)c2)cc1` gave Rango-impB inh 0%, KCNH2 3.1 inh 10, hERG WT inh -5, MmCpn inh -3%, Rango dissoc inh inconclusive and CCT modulator 0.
For COCCNS(=O)(=O)c1ccc(-c2ccc(Cl)cc2)cc1 the results were Rango-impB inh -2%, KCNH2 3.1 inh -3, hERG WT inh 4, MmCpn inh -3%, Rango dissoc inh 6% and CCT modulator -40*.
For CCOc1ccc(Oc2ccc(Cl)cc2NC(=O)C2=COCCO2)cc1 the results were Rango-impB inh -1%, KCNH2 3.1 inh 15, hERG WT inh 4, MmCpn inh -2%, Rango dissoc inh 5% and CCT modulator 0.

Source: PubChem
